# Test results: ChEMBL document CHEMBL3988442, “University of Dundee, Small-Polar-MMV Screening Library” (2021)
# In all, about 48,000 compounds went through this assay and about 13,000 (27%) showed an effect of 50% or more. The list shows a part of the results.
# Test system: Wolbachia pipientis
# Assay: Anti-Wolbachia Cell-Based Screen
# Type: functional
# Set-up: scale not given: in the data most compounds retested in dose-response had high values
# Settings: 5 µM
row,Structure (SMILES),Percent Effect [%]
1,CCOCCn1nc(C)cc1C(=O)N1CCN(C(C)C)C(CC)C1 (centres undefined),12.32
2,CCC(C#N)NC(=O)CCCOc1cccc(C(C)=O)c1 (centres undefined),2.653
3,CSc1ccc(C(=O)C2CCCN(C(=O)CCn3cnnn3)C2)cc1 (centres undefined),95.72
4,COc1cccc(CN(C)Cc2nc3cc(C)ccc3[nH]2)c1O,1.617
5,CS(=O)(=O)NCCNc1ncnc2cccc(F)c12,8.452
6,COc1ccc(C(C)(C)C(=O)NCc2n[nH]c(=O)[nH]2)cc1,-12.5
7,Cc1cnn(C2CCCN(C(=O)c3cn(-c4ccccc4)nn3)C2)c1 (centres undefined),117.4
8,CC1CCCCN1C(=O)CN1CCN(c2ccc3nncn3n2)CC1 (centres undefined),-2.497
9,NS(=O)(=O)c1ccc(NCc2ccccc2F)cc1C(F)(F)F,-7.773
10,COc1cccc2c1CCCCN2C(=O)c1oc(C)nc1C,-10.05
11,CCc1n[nH]c(C2CN(Cc3ncc(CC)o3)CCO2)n1 (centres undefined),-12.36
12,Cc1nc2c(c(N3CCC(CCn4cccn4)CC3)n1)CCNCC2,1.957
13,CCC1=N[C@@]2(CC[C@@H]3CN(Cc4ccccc4F)C[C@@H]32)C(=O)N1.O=C(O)C(F)(F)F,-10.48
14,Cl.NC(=O)C1CNCCN1C(=O)COc1ccccc1 (centres undefined),142
15,COc1c(C2CCCN2C(=O)c2ccc(N(C)C)nn2)c(C)nn1C (centres undefined),97.2
16,CN(CC1(C)COC1)C(=O)c1cc(-c2ccnn2C)nc2ccccc12,116.9
17,N#Cc1cc(NC(=O)c2ccncc2)ccc1N1CCC(O)CC1,-6.115
18,Cc1cnn(CCNCc2ccccc2Oc2cccnc2)c1,8.919
19,CN(CCn1cccn1)S(=O)(=O)c1cccc(Cl)c1C#N,-13.18
20,COc1cccc(C(=O)NCCCN2CCc3ccccc3C2)c1OC,-7.552
21,Cc1nc(CN2CCC(CNC(=O)Nc3ccccc3)CC2)oc1C,-9.889
22,CC(C)NC(=O)CCC(=O)N1CCC(c2noc3cc(F)ccc23)CC1,90.62
23,CC(C)N1CCC(c2cccc(C(=O)N(C)C)n2)CC1,126.2
24,Cn1cc(CN2CCCN(C(=O)c3cn4ccccc4n3)CC2)cn1,23.55
25,CC(C)(C)Oc1ccncc1NCc1cscn1,-14.11
26,COc1ccc(-n2c(CCC(=O)O)nc3ccccc32)cc1CO,-17.89
27,Cc1ncc(CN(C)C(=O)Nc2cccc(CN3CCOC3=O)c2)s1,6.587

row,Structure (SMILES),Percent Effect [%]
1,Cc1cc(NC(=O)CN2CCCC2c2noc(C3CC3)n2)no1 (centres undefined),3.572
2,CC(C)(C)[S+]([O-])CCNC(=O)c1ccc(Cl)c2cccnc12 (centres undefined),-0.5335
3,CN1CCOC[C@H]1c1nc(-c2ccncc2)c[nH]1,-4.576
4,CN(c1ccccc1C(=O)O)S(=O)(=O)c1cccc2cccnc12,-35.11
5,O=C(Cn1ccc2ccccc21)NCc1cc(N2CCOCC2)ncn1,-2.844
6,CC(C)(C(=O)NCC1CC1)c1ccccc1F,-12.8
7,CCC(=O)N1CCC(c2nnc(Cn3cccn3)n2C2CC2)CC1,6.186
8,CC(C#N)CN(C)C(=O)CCNC(=O)C(C)(C)C (centres undefined),107.7
9,CN(C)Cc1ccc(C(=O)N2CCCC(n3cccn3)C2)cc1 (centres undefined),13.31
10,Cc1ccn(-c2ccc(N3CCN(Cc4ccccn4)CC3)nn2)n1,-3.971
11,CC(=O)Nc1nc(CN2CCCCC2Cn2cncn2)cs1 (centres undefined),101
12,Cc1nc(CN2CCCC(NCc3ccsc3)C2)no1 (centres undefined),1.864
13,COCCC(=O)N1CCN(CC2CC2)c2ncccc2C1,-45.17
14,CC1CN(C)c2ccccc2CN1C(=O)c1ccncc1 (centres undefined),-3.17
15,Cl.c1cnc2c(c1)cc([C@@H]1CCCO1)n2CCN1CCCCC1,85.05
16,CN(C)c1nc(CNC(=O)NC2COc3ccccc32)cs1 (centres undefined),-3.429
17,CCc1nc(C2CCCN(C(=O)CCn3ccccc3=O)C2)no1 (centres undefined),-2.479
18,CN(Cc1nnc(C2CC2)n1C)C1CCN(CCS(C)(=O)=O)C1 (centres undefined),-20.16
19,O=c1c2cccc(F)c2ncn1CCN1CCNCC1,-5.542
20,COc1cccc(CNC(=O)C(C)N2CC(n3nc(C)cc3C)C2)c1 (centres undefined),-5.224
21,CCc1noc(CN(C)C(=O)c2ccccc2-c2ncn[nH]2)n1,-19
22,c1cc(CNCC2CNc3ccnn3C2)cc(OC2CCCCC2)n1 (centres undefined),87.88
23,CCOC(=O)N1CC(C)=C(C)CN1C(=O)Nc1ccc(Cl)c(Cl)c1,122.4
24,NC(=O)C1CCN(C(=O)c2ccccc2OCc2ccncc2)CC1,-0.6716
25,COc1ccc(OCCCNC(=O)NCc2csc(C)n2)cc1,-1.518
26,CC(C)=CCCN1CCN(C)C2(CCC(=O)N(C)CC2)C1 (centres undefined),4.747
27,O=C(C1CCCO1)N1CCc2nnc(Cn3cccc3)n2CC1 (centres undefined),-14.83
